High-throughput results as filed in PubChem.
HepG2 viability – kills HepG2 cells in TGF-b inhibitor counter-screen | HepG2 CAGA-GFP viability, ATP luminescence, 18 h | Potency, µM (highest dose often 46.1 µM), without a hit: at the top dose activity change, negative = cytotoxicity, hits mostly cytotoxic | 0.76% of 410,000 active | AID 588856; note: potency is the fitted concentration of half-maximal effect
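CellTiter-Glo luminescence gave cytotoxicity after 18 hours at 37 degrees C. The cells were HepG2 CAGA-GFP in 1% FBS DMEM, stimulated with 500 pg/mL TGF-beta after compound addition. %Activity was normalised to no-cell wells (complete cell-killing) and DMSO (no toxicity), and curves were fitted and classified.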
IL1B secr inh – inhibitors of inflammasome signaling (IL-1 beta secretion). THP-1 LPS/ATP IL-1B secretion, AlphaLISA, 16 h; hits give low values. activity change, % at 57.5 µM. 4.7% of 360,000 active. AID 743279; in the data active = activity change below about -50%; inconclusive = mostly about -30% to -49%; note: % is set by controls: 0 for no effect and ±100 for the full control effect
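Secreted IL-1B measured by AlphaLISA bead assay after 16 h compound exposure of THP-1 cells; compounds (final up to 57.5 uM) added 1 h before LPS (250 ng/mL) and ATP (1.25 mM) stimulation; lower signal means less secretion.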
ATXN2 expr inh – ATXN2 expression inhibition. HEK-293 ATXN2-luciferase reporter, luminescence, 24 h. Potency, µM (top dose mostly 57 µM), for the others: at the highest dose activity change, negative = inhibition, usual class: inhibitors. 0.72% of 360,000 active; note: potency is the fitted concentration of half-maximal effect; % is set by controls: 0 for no effect and ±100 for the full control effect; nearly all actives have a fitted effect of over 55% in size
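ATXN2-luciferase reporter cells (luciferase flanked by upstream and downstream ATXN2 gene portions) were treated 24 h at 37 °C with compounds at up to 57 uM. SteadyGlo luminescence gave expression; GF-AFC fluorescence gave viability.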
TGFb inhibitor – TGF-b pathway inhibition. HepG2 CAGA-GFP TGF-b/SMAD3 reporter, GFP fluorescence, 18 h; TGF-beta stimulated, 500 pg/mL final. AID 588855. Potency, µM (top dose mostly 46.1 µM), for inactives: top-dose activity, negative = inhibition, actives largely listed as inhibitors. 1.2% of 410,000 active; note: potency is the fitted concentration of half-maximal effect; % is set by controls: 0 for no effect and ±100 for the full control effect; nearly all actives have a fitted effect of over 65% in size
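Inhibition was scored as loss of TGF-beta-induced (500 pg/mL final, 18 hours, 37 degrees C) GFP in HEPG2 cells carrying a CAGA-GFP reporter, in DMEM with 1% FBS. Well GFP was summed per cell; Activity was normalised to unstimulated and stimulated DMSO wells, then concentration-response fitting.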
S2 tox – cell viability loss in ATXN counter-screen; 0.49% of 400,000 active; S2 cells (HEK-293 line with an ATXN2-luciferase reporter) viability, CellTiter-Fluor protease fluorescence, 24 h; Potency, µM (series often up to 56.7 µM), most hits filed as cytotoxic; note: potency is the fitted concentration of half-maximal effect; nearly all actives have a fitted effect of over 40% in size
The depositor's hits bear a star; i = inactive; ? = inconclusive; nt = not tested or not shown. An excerpt weighted towards active compounds, which were near 5.7% of everything screened. Unless noted, calls come from the whole dose curve; as a rule, active = well fitted curve in the direction sought with a large enough effect; inconclusive = small, poorly fitted or top-dose-only effect, or another doubt; inactive = no such curve, though single readings can be large; an effect the other way counts as inactive or inconclusive.

SMILES	HepG2 viability	IL1B secr inh	ATXN2 expr inh	TGFb inhibitor	S2 tox
CCCNC(=S)N1CCN(c2nc(-c3cccc(OC)c3)cs2)CC1	-31%	-59*	-25%	-31%	?
CC(C)c1ccc(NS(=O)(=O)c2ccc3[nH]cc(C(=O)NC4CCCCC4)c(=O)c3c2)cc1	-109%	nt	nt	?	nt
COc1cc([N+](=O)[O-])c2ncsc2c1	-3%	16	-11%	1%	i
CCc1cccc(NC(=O)c2ccc3c(=O)n4c(nc3c2)CCCCC4)c1	-24%	-61*	?	-24%	i
CC(C)Nc1nc2ccccc2c(=O)[nH]1	-4%	24	-1%	-14%	i
CCOc1ccc(S(=O)(=O)NCCc2sc3nc(-c4ccc(F)cc4)nn3c2C)cc1	-37%	nt	nt	?	nt
CC1CCc2c(sc3nc(C4CC4)nc(N4CCN(C(=O)c5ccco5)CC4)c23)C1 (stereo not drawn)	10µM*	-17	?	?	?
COC(=O)Cc1[nH]nc2c1C(C1C=CCCC1)C(C#N)=C(N)O2 (stereo not drawn)	-2%	-62*	2%	-12%	?
CC(C)C1C(=O)N(Cc2cn(CCC3OCCO3)nn2)CCS(=O)(=O)N1Cc1ccc(-c2ccc(Cl)c(Cl)c2)cc1 (stereo not drawn)	-61%	-27	?	?	?
Cn1nnnc1Sc1ncnc2scc(-c3ccc[nH]3)c12	-111%	nt	10µM*	?	?
CCn1cc2c(n1)-c1c(oc(C(=O)Nc3cccc(C(F)(F)F)c3)c1C)CC2	3%	nt	nt	-27%	nt
Cc1c(NC(=O)C(C)OC(=O)c2ncc(Cl)c(Cl)c2Cl)c(=O)n(-c2ccccc2)n1C (stereo not drawn)	4%	-72*	-1%	?	?
COc1cccc(/C=N/n2cnc3ccccc32)c1OC	-45%	-15	84%	-3%	i
O=C(NC(=S)Nc1cc(Cl)ccc1O)c1cccc(Br)c1	-41%	14	nt	10µM*	i
CC(C)C(=O)Nc1ncc(Cc2cccc(Cl)c2)s1	-27%	-72*	19%	1%	i
O=C(Nc1ccc(S(=O)(=O)NC2=NCCCCC2)cc1)c1ccc(Cl)c([N+](=O)[O-])c1	-15%	-96*	-14%	-27%	i
COc1cc(N)ccc1Nc1c2ccccc2nc2ccccc12	-74%	-24	?	?	nt
Cc1[nH]c(=O)[nH]c1C(=O)CCCCC(=O)OCC(=O)Nc1ccccn1	3%	-114*	6%	-13%	i
Cc1ccc(-c2noc(CCC(=O)NCCN3CCOCC3)n2)cc1	-1%	26	4%	8%	i
CCCCCCCCCCCCCC(=O)N[C@H](CO)[C@H](O)c1ccc([N+](=O)[O-])cc1	nt	nt	10%	nt	nt
CC(C)=NOc1cc(NC(=O)CCl)cc([N+](=O)[O-])c1	-79%	-100*	?	6.3µM*	25µM*
O=C(Nc1ccccc1F)c1cnc(N2CCCCC2)c2ccccc12	-13%	nt	nt	-4%	nt
COc1ccccc1-c1cc(C(=O)N/N=C/C=C/c2ccccc2[N+](=O)[O-])c2ccccc2n1	-35%	-51*	-25%	-10%	i
O=C(Nc1ccccc1)Nc1cccn(Cc2c(F)cccc2Cl)c1=O	-27%	-61*	nt	?	i
CCOc1ccc(S(=O)(=O)NCCc2c(C)[nH]c3c(Cl)cccc23)cc1C	18µM*	nt	?	16µM*	i
SMILES	HepG2 viability	IL1B secr inh	ATXN2 expr inh	TGFb inhibitor	S2 tox
Cc1ccc(SC(=O)c2c([N+](=O)[O-])c(C)nn2C)cc1	13%	-65*	-9%	-18%	i
Cc1cccc(-n2ncc(C(=O)N3CCN(Cc4ccccc4)CC3)c2C2CCN(C(=O)OC(C)(C)C)CC2)c1	-11%	nt	nt	-24%	nt
CCC1(C2CCN(C(=O)c3ccc4ccccc4c3)CC2)NC(=O)N(CCc2scnc2C)C1=O (stereo not drawn)	nt	nt	nt	nt	i
CCc1nnc(N/N=C/c2ccc(O)c(OC)c2)n1N	-104%	0	3%	18µM*	i
CCN(CC)CCn1c2ccccc2c2cnc(N)c(C#N)c21	-6%	-104*	14µM*	-12%	i
CN(N)c1nc(C(F)(F)F)nc2ccccc12	7%	-5	12%	16%	i
Cc1ccc(NC(=O)C(=O)c2cc(C)n(-c3ccc(F)cc3)c2C)cc1C	-26%	nt	6%	?	i
Cc1csc2nc(CCNS(=O)(=O)c3ccc(F)cc3)cn12	0%	nt	nt	-12%	nt
O=c1c2c3c(sc2n(Cc2cc(=O)n4ccccc4n2)c(=O)n1-c1ccccc1)CCC3	9%	nt	3%	6%	i
CN(C)c1ccc(CN(CC2CCCO2)C(=O)COc2ccccc2Cl)cc1 (stereo not drawn)	-20%	nt	nt	-16%	nt
COC(=O)C1CCN(Cc2ccc3c(c2)CN(C(=O)C(C)N2CCOCC2)CCO3)CC1 (stereo not drawn)	nt	nt	nt	nt	i
N=C(N)SCc1ccccn1	-9%	-11	0%	-5%	i
CC1CC2(C)Oc3ccccc3CC2C(C)C1CNCCCN(C)C (stereo not drawn)	13µM*	?	14µM*	?	?
Cc1cc(C)c(NC(=O)c2nc3ccccc3nc2N2CCCCC2)c(C)c1	2%	nt	0%	4%	i
COc1cccc(/C=N/Nc2ncnc3scc(-c4ccccc4)c23)c1OC	-61%	-67*	-28%	?	i
CCOC(=O)/C(C#N)=C\c1cccnc1	-23%	17	-8%	14%	i
O=C1C(=O)C(c2cc(O)c(O)c(O)c2)Oc2cc(O)cc(O)c21 (stereo not drawn)	8%	nt	nt	-6%	nt
Cc1c(NC(=O)c2cc(-c3cccs3)nc3ccccc23)c(=O)n(-c2ccccc2)n1C	8%	-89*	nt	-1%	i
O=C(Nc1c(C(=O)N2CCN(c3ccc(F)cc3)CC2)oc2ccccc12)c1c(F)cccc1F	-22%	nt	-7%	-3%	i
O=C(/C=C/c1ccc(NC(=O)c2ccccc2-c2ccccc2C(=O)O)cc1)c1ccccc1	-70%	-62*	nt	?	i
O=C(COC(=O)c1cnccn1)c1ccc([N+](=O)[O-])cc1	-16%	-54*	1%	8%	i
CCOc1ccccc1CNC(=O)c1cc(-c2ccc(Cl)s2)nc2ccccc12	5%	nt	13%	-18%	i
CC(C)CN1C(=O)c2ccc(NC(=O)c3ccco3)cc2C1=O	8%	0	nt	-3%	i
CC(C)(C)C1=CC(=Nc2ccccc2N)C=C(C(C)(C)C)C1=O	-50%	-113*	14%	?	i
